# According to the supplement of paper PMC6555819:
# Experiments:
# Assay in all cases: PBM binding z-score (relative to random genomic background probes); higher = stronger binding; sequences stand for … in GC…GCGATTGACAGCGTAGAATGAAGG
# [1] = system: FXR:RXRa (NR concentration 270 nM, RXRa partner concentration 90 nM)
# Method in brief: (§1)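 Binding z-scores were set against random background probes. The data came from custom Agilent 4×180K protein-binding microarrays carrying double-stranded probes with 34-nt variable regions, incubated 1 h with ligand-free nuclear receptor dimers. Partner-specific antibodies detected binding, and scanned fluorescence was regression-normalized.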
# [2] = system: LXRa:RXRa (NR concentration 270 nM, RXRa partner concentration 90 nM)
# Method in brief: as §1
# [3] = system: LXRa homodimer (NR concentration 270 nM)
# Method in brief: as §1
# [4] = system: LXRb:RXRa (NR concentration 270 nM, RXRa partner concentration 90 nM)
# Method in brief: as §1
# [5] = system: LXRb homodimer (NR concentration 270 nM)
# Method in brief: as §1
# [6] = system: PPARa:RXRa (NR concentration 270 nM, RXRa partner concentration 90 nM)
# Method in brief: as §1
# [7] = system: PPARg:RXRa (NR concentration 180 nM, RXRa partner concentration 90 nM)
# Method in brief: as §1
# [8] = system: PPARg:RXRa 270nM:90nM, anti-RXR (NR concentration 270 nM, RXRa partner concentration 90 nM)
# Method in brief: as §1
# [9] = system: PPARg:RXRa 30nM:10nM, anti-RXR (NR concentration 30 nM, RXRa partner concentration 10 nM)
# Method in brief: as §1
# [10] = system: PPARg:RXRa 90nM:30nM, anti-RXR (NR concentration 90 nM, RXRa partner concentration 30 nM)
# Method in brief: as §1
# [11] = system: PPARg:RXRa DBDmut IVT, anti-RXR (DBD mutation: RXRa K156A/R161A, NR concentration 270 nM, RXRa partner concentration 90 nM)
# Method in brief: as §1
# [12] = system: PPARg:RXRa IVT, anti-PPARg (NR concentration 270 nM, RXRa partner concentration 90 nM)
# Method in brief: as §1
# [13] = system: PPARg DBDmut:RXRa IVT, anti-PPARg (DBD mutation: PPARg1 K132A/R137A, NR concentration 270 nM, RXRa partner concentration 90 nM)
# Method in brief: as §1
# [14] = system: PPARg DBDmut IVT, anti-PPARg (DBD mutation: PPARg1 K132A/R137A, NR concentration 270 nM)
# Method in brief: as §1
# [15] = system: PPARg homodimer (NR concentration 180 nM)
# Method in brief: as §1
# [16] = system: PXR:RXRa (NR concentration 270 nM, RXRa partner concentration 90 nM)
# Method in brief: as §1
# [17] = system: PXR homodimer (NR concentration 270 nM)
# Method in brief: as §1
# [18] = system: RARa:RXR (NR concentration 270 nM, RXRa partner concentration 90 nM)
# Method in brief: as §1
# [19] = system: RARa homodimer (NR concentration 270 nM)
# Method in brief: as §1
# [20] = system: RARb:RXRa (NR concentration 270 nM, RXRa partner concentration 90 nM)
# Method in brief: as §1
Sequence,PBM binding z-score [1],PBM binding z-score [2],PBM binding z-score [3],PBM binding z-score [4],PBM binding z-score [5],PBM binding z-score [6],PBM binding z-score [7],PBM binding z-score [8],PBM binding z-score [9],PBM binding z-score [10],PBM binding z-score [11],PBM binding z-score [12],PBM binding z-score [13],PBM binding z-score [14],PBM binding z-score [15],PBM binding z-score [16],PBM binding z-score [17],PBM binding z-score [18],PBM binding z-score [19],PBM binding z-score [20]
GCTGCTAGGTCAACTGATGGTCTGCTAAAGCTCG,3.83,2.66,-0.135,1.8,0.0375,3.45,2.31,2.78,0.103,1.81,4.88,4.03,0.365,-0.14,1.69,1.37,-0.53,2.39,0.112,4.1
TTACCAAGCTGAGCTGAGGTCGTTGATCCAACTC,0.0307,-0.149,-0.687,-0.148,-1.09,0.413,-0.752,-0.18,-0.479,-0.597,-0.796,-0.588,-0.701,-1.02,-1.16,1.06,0.0399,0.708,-1.15,0.0389
CCAGACAAGTGAGAAGGTAACTCAGCCTCGATTA,-0.1,0.185,0.265,0.312,0.105,-0.0657,0.295,-0.204,-0.274,-0.419,0.321,-0.293,-0.675,-0.316,1.29,-0.132,0.602,0.088,1.08,0.0534
CCTACTGGACCACGAAAGGTCATTGATTCAGTGA,3.93,5,5.74,4.47,1.54,4.5,2.84,3.67,1.47,2.9,3.39,3.26,0.692,0.507,3.78,5.28,2.09,5.61,2.84,4.02
TGTCAAAGTTCAAAGGTAACGTCAGTATCCACAC,7.51,6.72,4.98,4.84,1.79,5.79,8.85,7.88,5.71,7.79,0.357,4.74,1.94,1.89,4.29,5.89,3.43,6.36,0.737,5.36
ATCTCTAGGTACGACTCAGTTCAGTGAAGAACGC,0.373,0.42,0.735,0.686,1.15,0.0584,0.161,0.105,0.235,-0.098,0.59,0.456,0.443,1.02,0.793,1.4,1.82,0.363,1.28,0.504
TCTCTTAGTTGAAGGGCAACCGACGAGTCCGTTT,0.776,1.01,0.193,0.945,0.697,1.06,-0.252,2.02,3.7,3.13,2.62,0.645,0.259,0.537,0.739,0.86,0.261,0.472,0.622,1.63
GCTAGCAGGTCATTTGGGTCACTCAATGACGGGC,5.14,3.76,2.34,3.32,0.927,4.37,3.89,4.06,1.29,2.66,3.89,4.84,0.133,-0.577,1.31,3.98,4.92,3.92,0.247,3.94
CCGCCTGGGGCAGAAAGGTTACCATACCATCCGG,0.138,0.416,-0.112,0.678,-1.32,1.59,0.804,1.25,-0.385,0.357,-0.75,-0.444,-1.12,-1.51,0.297,0.861,-0.276,1.49,-0.241,1.83
CGAGACAGGTGAGAAGGTAACTCAGCCTCGATTA,-0.0468,-0.124,-0.337,-0.343,-0.761,0.591,0.452,0.452,-0.196,0.138,0.944,0.575,-0.719,-0.428,0.307,-0.433,-0.255,-0.528,-0.321,0.602
CCTACTGGGCCAATCAGAGGTCATTGATCATATG,2.78,4.24,7.72,3.78,0.545,3.87,2.45,3.15,1.12,2.29,4.6,4.19,1.25,0.284,4.19,5.06,3.38,5.18,0.519,3.27
TGCATGAGGTTAAAGATCAGGGAACGTGGCGTCG,3.2,2.84,0.267,1.84,0.579,3.89,4.03,4.6,2.43,4.38,0.0827,1.55,0.0491,0.396,1.07,2.23,0.0644,2.93,0.611,2.23
CCTTACGGGTCACTGACAGGTTACAGCATTTGGA,5.61,3.93,0.335,3.43,-0.275,5.01,4.41,4.6,1.49,3.28,3.39,4.02,0.114,-0.264,2.85,3.59,0.0317,4.5,0.367,4.06
CCTTACGGGTCACTCCAAGTTATAGCATCGGAGT,4.3,4.77,0.264,2.99,0.193,4.54,3.18,3.68,1.12,2.66,3.33,3.23,0.816,0.0314,3.25,2.57,0.296,3.32,1.47,3.56
CTCAAAAGGTCGGTTGAGGTGAGTATACGGATAA,2.63,1.8,-0.331,1.63,0.0339,2.98,0.821,1.29,0.383,0.881,-0.129,1.12,0.328,0.889,0.591,3.26,0.191,2.82,-0.384,3.4
GCAGACAGGTGAAACGCAGTTAACTCAGGGTGGC,-0.413,-0.168,-0.315,-0.381,-1.38,0.714,0.486,-0.149,-0.977,-0.452,0.917,0.29,-1.71,-0.986,-0.869,-0.255,-0.841,0.164,-0.965,0.589
TCTGCTAGGTCAACGATCGTCAGCTAATCTGCTA,2.97,2.19,-0.465,1.24,-0.245,3.11,2.49,3.26,1.96,2.76,4.39,4.24,-0.071,-0.625,0.478,0.836,-0.972,1.79,-1.13,3.96
GCGGCTAGGTCAGGTTGGTCAGCTAACGGGTACG,1.14,0.573,-0.172,0.648,-0.613,1.33,0.166,0.609,-0.687,0.275,1.28,1.36,-1.08,-0.633,0.749,0.325,-0.293,0.825,-0.0979,3.26
ATCTCTAGGCAAAGATAGTTCAGTGAATGCAAAT,-0.415,0.271,0.124,-0.207,0.263,-0.233,0.154,-0.151,-0.0446,-0.153,0.0233,0.0871,0.389,0.566,-0.0165,-0.0478,0.35,-0.456,0.524,0.211
TTTATTAGTTGATTAGGGCAACCGAAACAGCGGA,0.664,0.617,0.865,0.942,1.33,1.15,0.565,1.71,1.69,1.72,1.46,2.1,1.84,1.94,1.68,0.473,0.839,0.832,2.38,1.24
ATCTCTAGGTAACCAAATTCAGTGAATGCCGAAC,0.306,0.196,0.385,0.283,0.743,0.476,0.6,0.634,0.182,0.59,3.66,2.72,0.888,0.995,0.658,0.0913,0.615,0.166,0.995,0.377
CGTCCAAGTTCAACTAAGGTAACGTAAAGCACGC,4.27,3.59,1.01,2.17,0.515,3.15,1.14,1.5,0.189,0.966,0.15,1.1,0.262,0.451,1.83,4.44,2.78,2.38,0.942,3.63
ATCGAGAGGTCGACGAGGTGAGTATACACCGTTT,3,2.28,-0.165,1.65,-0.204,3.36,1.95,2.03,0.529,1.52,0.355,1.71,-0.00601,0.563,0.663,2.43,0.615,2.84,-0.215,2.8
TATACAGGGTCAAATGCCAGAGTACGAATGTCGA,7.66,6.63,3.82,5.33,3.42,6.33,7.57,6.6,3.95,5.73,2.62,4.6,3.56,3.07,3.17,4.3,1.12,5.47,1.22,4.55
TAGCCTAGGTCATGGGCCATTATACCACGCGAAC,4.64,3.37,0.43,2.95,0.468,4.24,4.34,4.26,1.44,2.97,1.69,3.57,0.221,-0.316,1.41,1.81,-0.0788,2.65,-0.113,3.98
TAGCCTAGGTCATGCCGGCCAGTATAGTGTCGGC,3.44,2.68,0.0179,1.57,-0.0168,3.07,1.99,2.08,0.0348,1.34,1.13,2.47,-0.929,-0.11,0.237,0.798,-0.486,1.77,-0.917,3.48
CGTCAAAGTTCAACTAAGGTAACGTAAAGCACGC,7.09,6.32,4.44,4.24,1.99,5.14,5.22,5.44,2.32,4.08,0.3,2.33,1.23,0.815,2.8,5.69,3.56,4.67,2.05,5.43
ATCTCCAGGTAACAAGTTCAGTGAAAGAGAGGAC,1.08,1.37,0.906,0.805,1.22,0.983,0.944,1.21,0.66,0.891,0.841,1.17,1.63,1.37,1.7,1.73,2.04,1.05,1.49,1.76
